Each structure is given as a SMILES string. Inconclusive results are not listed. A number with no mark means an inactive call. Active and inactive are the calls of the source. The call rests on the fitted dose curve; in most records, active means well fitted inhibition curve with a large enough effect; inconclusive means small, poorly fitted or top-dose-only effect; inactive means flat fitted curve, though single readings scatter.
On the % scale 0 is the no-effect control and ±100 the full control effect.

The test system of the assay is CRL-7250. Put plainly: Cytotoxic Profiling of Annotated Libraries Using Quantitative High-Throughput Screening (AID 1296008). Further: nearly all actives have a fitted effect of over 60% in size. The conditions noted are these: Five cell lines viability, CellTiter-Glo ATP luminescence, 48-72 h; max response: active compounds read low. In outline: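 Compounds were pin-transferred onto cells and incubated 48 or 72 hr at 37 degree Celsius, 95% humidity. CellTiter-Glo was added, plates sat 10 min at room temperature, then ATP-coupled luminescence was imaged as the viability read-out.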
For `COC1C(=O)CCC2(CO2)C1(O)C1(C)OC1CC=C(C)C` (stereo not given), the max response was -21.3%.

On to `CNS(=O)(=O)CC1CCC(N(C)c2ncnc3[nH]ccc23)CC1` (stereo not given), for which the max response was 2.42%.

`CS(=O)(=O)NCC1CCC(Nc2nc3c(s2)CCSc2ccccc2-3)CC1` (stereo not given): the max response was -26.8%.

Turning to `CC12CCC(OC3OC(CO)C(O)C(OC4OC(CO)C(O)C(O)C4O)C3O)CC1CCC1C2CCC2(C)/C(=C3/COC(=O)C3)CCC12O` (stereo not given), the max response was -8.75%.

For `CC1(O)CC(O)C2(O)C=COC(O[C@@H]3O[C@H](CO)[C@@H](O)[C@H](O)[C@H]3O)C12` (stereo not given in full), the max response was -2.75%.

For the molecule `C=C[C@H]1[C@H](O[C@@H]2O[C@H](CO)[C@@H](O)[C@H](O)[C@H]2O)OC=C(C(=O)OC)[C@H]1C[C@@H]1c2cc(O)c(O)cc2CCN1C(C)=O`, the max response was -23.5%.

Regarding `COc1ccc([C@@H]2OC[C@H]3[C@@H]2CO[C@@H]3c2ccc(OC3OC(CO)C(O)C(O)C3O)c(OC)c2)cc1OC` (stereo not given in full), the max response is -6.62%.

Regarding `Cc1cc2c(c(=O)[nH]1)OC(C(O)CC(C)C)O2` (stereo not given), the max response is -20.7%.

Consider `CC1(C)CC[C@@]2(C(=O)O[C@@H]3O[C@H](CO)[C@@H](O)[C@H](O)[C@H]3O)C(C1)C1=CCC3[C@@]4(C)CC[C@@H](O[C@@H]5O[C@H](C(=O)O)[C@@H](O[C@@H]6OC[C@@H](O)[C@H](O)[C@H]6O)[C@H](O[C@@H]6OC[C@](O)(CO)[C@H]6O)[C@H]5O)C(C)(C)C4CC[C@@]3(C)[C@]1(C)C[C@H]2O` (stereo not given in full), for which the call was inactive.

Take `COc1c(C)c(OCC(O)C(C)(C)O)cc2c1COC2=O` (stereo not given): the max response is 4.27%.

For the origin of these results see PubChem BioAssay (NCATS).
